An excerpt weighted towards active compounds, which were near 4.1% of everything screened.
PglD DTNB: blocks C. jejuni PglD acetyltransferase activity. purified PglD enzyme, DTNB colorimetric CoA detection. inhibition, % at 12.5 µM. 360,000 compounds, 0.098% hits; in the data active = inhibition above about 16%, passing the limit was not always enough
NSD2 HMT inh: blocks human histone methyltransferase NSD2; O96028; 310,000 compounds, 0.54% hits; NSD2 peptide methylation, AlphaScreen, 120 min; inhibition, % at 12.5 µM; in the data active = inhibition above about 50%
Env fusion inh: blocks HIV Env-driven cell-cell fusion; HeLa-JRFL Env/CEM21 cell fusion, luciferase; inhibition, % at 12.3 µM; 360,000 compounds, 1.1% hits; AID 651610;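 active = mean replicate inhibition score of at least 50 and every replicate individually at or above 50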
ALR H2O2 inh: blocks human ALR sulfhydryl oxidase activity; inhibition, % (concentration not given with the values); 290,000 compounds, 3.8% hits; purified ALR, DTT oxidation, H2O2 HRP-luminol luminescence; P55789; AID 485317;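 active = mean replicate inhibition above about 79%, with every replicate also reaching it, limit read from the data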
Target sequence (P55789 whole entry, looked up): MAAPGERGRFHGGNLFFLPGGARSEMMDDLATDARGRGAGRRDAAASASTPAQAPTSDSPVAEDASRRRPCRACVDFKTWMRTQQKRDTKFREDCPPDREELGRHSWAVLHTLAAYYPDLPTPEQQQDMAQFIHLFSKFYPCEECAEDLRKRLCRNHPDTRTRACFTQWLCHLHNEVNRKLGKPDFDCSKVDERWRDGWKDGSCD
CFTR F508del cor: correctors of CFTR F508del function in bronchial epithelial cells | CFBE cells, YFP halide quenching; stimulated with forskolin plus potentiator P3; % fluorescence drop versus neutral controls | AID 720511 | 350,000 compounds, 0.36% hits | activity (quench increase), % at 7.58 µM;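 active = mean added fluorescence quench of at least 8% versus neutral control, with both replicates also reaching 8%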;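 note: cells transiently co-express mutant CFTR-F508del with the halide-sensitive YFP; corrector assay measuring rescue of mutant channel to the surface after 24 h compound exposure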
CASP6 VEID inh: inhibitors of human caspase-6 | purified caspase-6, Z-VEID-R110 cleavage fluorescence | inhibition, % at 12.5 µM | 350,000 compounds, 0.53% hits;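 active = mean inhibition across replicates at least about 35%, with every replicate also reaching that limit, limit read from the data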
Target sequence (P55212 24-179 limits assumed): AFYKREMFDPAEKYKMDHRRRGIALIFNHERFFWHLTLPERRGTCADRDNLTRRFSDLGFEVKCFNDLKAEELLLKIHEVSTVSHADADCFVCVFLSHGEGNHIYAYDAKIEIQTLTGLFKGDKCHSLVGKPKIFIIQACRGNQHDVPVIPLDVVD
Target sequence (P55212 194-293 limits assumed): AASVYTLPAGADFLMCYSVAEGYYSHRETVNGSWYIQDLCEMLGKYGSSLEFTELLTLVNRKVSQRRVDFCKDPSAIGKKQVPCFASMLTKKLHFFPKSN
AlphaScreen art: AlphaScreen assay artifact in NSD2 counter-screen; shares compounds with NSD2 HMT inh; AlphaScreen artifact counterscreen, preloaded methylated H4 peptide; AC35, µM (highest dose often 10 µM); 1,500 compounds, 9.4% hits; AID 1053174; call rule not given here
Large screens that a line does not name were inactive (follow-up assays come after a bar, where shown).

O=C(O)CC(C(=O)O)N1C(=O)/C(=C/C=C/c2ccco2)SC1=S (stereo unspecified)	NSD2 HMT inh active, CASP6 VEID inh 80.6 | AlphaScreen art inactive
CCOc1cc(N2CCOCC2)c(OCC)cc1NC(=O)c1cnccn1	NSD2 HMT inh 64 (no result: Env fusion inh) | AlphaScreen art inactive
O=C(C=Cc1ccccc1)c1cc(Br)ccc1O	NSD2 HMT inh 54 (no result: ALR H2O2 inh) | AlphaScreen art inactive
COC(=O)COc1ccc(S(=O)(=O)NCC2CCCO2)cc1Cl (stereo unspecified)	NSD2 HMT inh 51 (no result: CFTR F508del cor, CASP6 VEID inh) | AlphaScreen art inactive
Cc1ccccc1-c1ccc2c(c1)O[C@@H](CN(C)C(=O)Nc1ccc(F)cc1)[C@@H](C)CN([C@@H](C)CO)S2(=O)=O	none (no result: NSD2 HMT inh, ALR H2O2 inh)
CCC1Cc2c(nc(N)c3c(N)nc(N4CCOCC4)c(C#N)c23)O1 (stereo unspecified)	NSD2 HMT inh 82.4 (no result: PglD DTNB) | AlphaScreen art inactive
COc1ccc2c3c([nH]c2c1)[C@@H](CO)N(Cc1ccccc1)CC31CN(C(=O)c2cccnc2)C1	none (no result: PglD DTNB, NSD2 HMT inh, ALR H2O2 inh)
CO[C@H]1CC[C@H]2CCOc3ccc(C#N)cc3C(=O)N(C)CCCC(=O)N(C)C[C@@H]1O2	none (no result: NSD2 HMT inh, ALR H2O2 inh, CFTR F508del cor)
COc1ccc2nc3cccc(OC)c3nc2c1	NSD2 HMT inh 101.2, CASP6 VEID inh 49.9 (no result: ALR H2O2 inh) | AlphaScreen art inactive
CCC(=O)NC(=S)Nc1ccc(NC(=O)COc2ccc(Cl)c(C)c2)cc1	none (no result: PglD DTNB, CFTR F508del cor)
COc1ccc(COC[C@@]23Oc4ccccc4[C@@H](NC(=O)N2C)[C@H]3CO)cc1	none (no result: NSD2 HMT inh, ALR H2O2 inh)
COc1cccc(S(=O)(=O)N[C@H]2CC[C@@H](CCn3cc(-c4ccccn4)nn3)O[C@H]2CO)c1	none (no result: NSD2 HMT inh, ALR H2O2 inh)
Nn1cnnc1N/N=C/c1ccc(Cl)c([N+](=O)[O-])c1	NSD2 HMT inh 116.2 (no result: PglD DTNB) | AlphaScreen art inactive
Cc1ccc2c(c1)[C@H]1[C@H](CO2)[C@H](c2ccccc2)[C@]2(C)C(=O)N(C)CC(=O)N12	none (no result: NSD2 HMT inh, Env fusion inh, ALR H2O2 inh)
Cc1cc(NS(=O)(=O)c2ccc(NC(=O)CSc3nnc(-c4ccncc4)n3Cc3ccco3)cc2)nc(C)n1	NSD2 HMT inh 56 (no result: PglD DTNB, Env fusion inh, ALR H2O2 inh, CFTR F508del cor, CASP6 VEID inh) | AlphaScreen art inactive
COc1ccc(CCNC(=O)c2ccc3c(c2)N(Cc2ccc(C)cc2)CCS3)cc1OC	none (no result: Env fusion inh, CFTR F508del cor, CASP6 VEID inh)
O=C(O)c1cccc(-n2cccc2/C=C2/NC(=O)N(c3ccc(Cl)cc3)C2=O)c1	NSD2 HMT inh 140.7, CASP6 VEID inh 84.2 (no result: PglD DTNB, ALR H2O2 inh) | AlphaScreen art 2.15µM
CC1C/C(=N/NC(=O)c2ccc(CSc3nc4ccccc4[nH]3)cc2)CC(C)(C)C1 (stereo unspecified)	none
Cn1c(=O)c2c(nc(CN3CCC(C(N)=O)CC3)n2Cc2ccccc2Cl)n(C)c1=O	NSD2 HMT inh 65.0 (no result: CFTR F508del cor, CASP6 VEID inh) | AlphaScreen art inactive
COc1ccc2c3c([nH]c2c1)[C@@H](CO)N(C(=O)c1ccncc1)CC31CCN(C(=O)c2ccncc2)CC1	none (no result: PglD DTNB, NSD2 HMT inh, Env fusion inh, ALR H2O2 inh)
Cc1ccc(S(=O)(=O)CCC(=O)Nc2ccccc2C)cc1	none
Cc1ccc(-c2cc(C(=O)N/N=C/c3ccccc3)n[nH]2)o1	NSD2 HMT inh 122 | AlphaScreen art inactive
O=C(Cc1cccnc1)N1CC[C@H]2[C@H](CO)Nc3ccc(C#Cc4cccc(F)c4)cc3[C@H]21	none (no result: PglD DTNB, NSD2 HMT inh, Env fusion inh, ALR H2O2 inh)
O=S(=O)(c1ccc(-c2nnco2)cc1)N1CCCCC1	NSD2 HMT inh 93 | AlphaScreen art inactive
CCc1nc2ccc(C)cc2c(C(=O)NC2CCCCC2C)c1C (stereo unspecified)	NSD2 HMT inh 75.0 (no result: CFTR F508del cor, CASP6 VEID inh) | AlphaScreen art inactive
CCC(c1nnnn1Cc1ccc(OC)cc1)N1CCN(c2ccc(OC)cc2)CC1 (stereo unspecified)	none (no result: PglD DTNB)
O=C(CNC(=O)c1ccco1)NCC(=O)OCc1ccccc1Cl	NSD2 HMT inh 55.6 | AlphaScreen art inactive
O=C(OC(C(=O)NC1CCCCC1)c1ccccn1)c1cccs1 (stereo unspecified)	NSD2 HMT inh 113.5 (no result: CFTR F508del cor, CASP6 VEID inh) | AlphaScreen art inactive
COC(=O)C[C@H]1CC[C@@H]2[C@H](COC[C@@H](O)CN2S(=O)(=O)c2ccc(F)cc2)O1	none (no result: NSD2 HMT inh, ALR H2O2 inh, CASP6 VEID inh)
O=C(NNc1cc(N2CCCC2)nc(N2CCCC2)n1)c1ccc([N+](=O)[O-])cc1	NSD2 HMT inh 89 (no result: PglD DTNB) | AlphaScreen art inactive
O=C(Cc1ccccc1)NC1(O)C(=O)c2ccccc2C1=O	NSD2 HMT inh 101 (no result: ALR H2O2 inh) | AlphaScreen art inactive
CCOC(=O)NCCc1c(C)nc2c(c(C)nn2C(C)(C)C)c1C	NSD2 HMT inh 68.0 (no result: CFTR F508del cor, CASP6 VEID inh) | AlphaScreen art inactive
CCN(CC)C(=O)c1cc([N+](=O)[O-])cc2c1-c1ccc([N+](=O)[O-])cc1C2=C(C#N)C#N	NSD2 HMT inh 87 (no result: ALR H2O2 inh) | AlphaScreen art inactive
CC(C)c1nc2oc3c(NCC4CCCO4)ncnc3c2c2c1COC(C)(C)C2 (stereo unspecified)	NSD2 HMT inh 54 (no result: ALR H2O2 inh, CFTR F508del cor, CASP6 VEID inh) | AlphaScreen art inactive
